Test systems include SR leukemia; RPMI-8226 leukemia; OVCAR-8 ovarian; OVCAR-5 ovarian; OVCAR-4 ovarian; SK-OV-3 ovarian; IGROV1 ovarian; OVCAR-3 ovarian; HS 578T breast; NCI/ADR-RES ovarian; T-47D breast; BT-549 breast; MDA-MB-435 melanoma; SW-620 colon; MCF7 breast; HCT-116 colon; HCC-2998 colon; KM12 colon.
Holding throughout (assay): NCI-60 one-dose screen, 48 h (100 = growth as untreated, 0 = no growth, -100 = all killed)
Settings in all cases: 10 µM unless noted

About 83,000 compounds went through this panel and 20% of them were active in at least one assay; those are over-represented in the sample as a whole.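 Cells were grown in 96-well plates and exposed to the test compound at a single concentration for 48 hours; results are reported as percent growth, with values below 10 considered active.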 Unmarked numbers belong to inactive results. Activity calls are given as the source filed them.

Consider `C[C@@H]1CC[C@@H]2[C@@H]1[C@H](OC(=O)/C=C/c1ccccc1)[C@]1(CCCOCCOCCOCCOC(=O)CCCC[C@@H]3SC[C@@H]4NC(=O)N[C@@H]43)C[C@@H](OC(=O)CO)[C@@]2(C)O1`, for which the growth was 88.3% with SR leukemia; 112% with RPMI-8226 leukemia; 113% in the test on OVCAR-8 ovarian; 101% in the test with OVCAR-5 ovarian; 95.7% with OVCAR-4 ovarian; 102% in the test with SK-OV-3 ovarian. Further, the growth is 107% with IGROV1 ovarian; 104% with OVCAR-3 ovarian; 99.5% in the test with HS 578T breast; 105% in the test with NCI/ADR-RES ovarian; 92.4% in the test on T-47D breast; 99.4% in the test on BT-549 breast. Also, the growth was 99.7% with MDA-MB-435 melanoma; 102% in the test with SW-620 colon; 102% in the test on MCF7 breast; 92.7% in the test on HCT-116 colon; 104% in the test with HCC-2998 colon; 102% in the test on KM12 colon.
As to `COc1cc2c(=O)n(CCCn3ccnc3)c3c4cc5c(cc4ccc3c2cc1OC)OCO5`, the growth with SR leukemia is 10.5%; in the test with RPMI-8226 leukemia, -31.9% (active); with OVCAR-8 ovarian, 15.1%; in the test with OVCAR-5 ovarian it was 13.9%; in the test with OVCAR-4 ovarian it was 28.6%; in the test on SK-OV-3 ovarian, -11.4% (active). Also, the growth is 19.5% with IGROV1 ovarian; -8.36% (active) in the test with OVCAR-3 ovarian; 32.4% in the test on HS 578T breast; 10.5% with NCI/ADR-RES ovarian; -10.9% (active) in the test with T-47D breast; 28.4% with BT-549 breast. Moreover, the growth in the test with MDA-MB-435 melanoma was -25.3% (active); in the test with SW-620 colon it was 11%; in the test with MCF7 breast, 4.23% (active); in the test with HCT-116 colon, -62.1% (active); in the test on HCC-2998 colon, 33.3%; in the test with KM12 colon, 8.03% (active).
For the compound `CCN(CC)S(=O)(=O)c1ccc(O)c(NC(=O)c2[nH]c(C)c(C(C)=O)c2CCc2ccc(Cl)cc2)c1`, the growth was 32.5% in the test with SR leukemia; 28.3% with RPMI-8226 leukemia; 37.5% in the test on OVCAR-8 ovarian; 92.7% in the test on OVCAR-5 ovarian; 15.2% in the test with OVCAR-4 ovarian; 37.8% in the test on SK-OV-3 ovarian. Besides, the growth was 45.5% in the test with IGROV1 ovarian; 24.1% in the test with OVCAR-3 ovarian; 49.9% in the test with HS 578T breast; 50.5% in the test on NCI/ADR-RES ovarian; 13% in the test with T-47D breast; 40.5% with BT-549 breast. Moreover, the growth in the test on MDA-MB-435 melanoma is 43.4%; in the test with SW-620 colon, 61.5%; in the test with MCF7 breast, 43.8%; with HCT-116 colon it was 28.1%; in the test with HCC-2998 colon, 76.3%; in the test on KM12 colon, 29.8%.
As for `Cn1ccc(Cc2cnc(N)s2)n1`, the growth with SR leukemia was 88.7%; in the test with RPMI-8226 leukemia, 101%; in the test on OVCAR-8 ovarian, 94.5%; in the test with OVCAR-5 ovarian it was 106%; in the test on OVCAR-4 ovarian, 99.4%; in the test with SK-OV-3 ovarian, 99.7%. Moreover, the growth in the test with IGROV1 ovarian was 111%; with OVCAR-3 ovarian it was 106%; in the test on HS 578T breast, 93.5%; in the test with NCI/ADR-RES ovarian, 102%; in the test on T-47D breast, 101%; with BT-549 breast, 102%. For the same compound, the growth in the test on MDA-MB-435 melanoma was 101%; in the test with SW-620 colon, 98.9%; in the test on MCF7 breast, 101%; with HCT-116 colon, 108%; in the test with HCC-2998 colon it was 100%; with KM12 colon it was 103%.
As to `Nc1nc(I)c2ncn(C3OC(CO)C(O)C3O)c2n1` (centres undefined), the growth was 107% in the test on SR leukemia; 157% with RPMI-8226 leukemia; 112% in the test on OVCAR-8 ovarian; 104% in the test with OVCAR-5 ovarian; 129% in the test on OVCAR-4 ovarian; 100% in the test on SK-OV-3 ovarian. Moreover, the growth is 121% in the test with IGROV1 ovarian; 112% with OVCAR-3 ovarian; 136% with HS 578T breast; 105% in the test on NCI/ADR-RES ovarian; 94.9% with T-47D breast; 69.7% in the test on BT-549 breast. Also, the growth in the test on MDA-MB-435 melanoma is 91.6%; in the test with SW-620 colon, 114%; with MCF7 breast, 96.6%; in the test with HCT-116 colon it was 110%; in the test with HCC-2998 colon it was 103%; with KM12 colon, 115%.
In the case of `N[C@H]1CCC[C@@H]1NCCCCN1C(=O)c2cccc3cccc(c23)C1=O`, the growth was 20% in the test on SR leukemia; 75.1% in the test with RPMI-8226 leukemia; 39.9% with OVCAR-8 ovarian; 74% in the test on OVCAR-5 ovarian; 36% in the test with OVCAR-4 ovarian; 95.2% in the test on SK-OV-3 ovarian. Also, the growth was 39.3% in the test on IGROV1 ovarian; 61.3% in the test on OVCAR-3 ovarian; 68.2% in the test with HS 578T breast; 79.1% in the test on NCI/ADR-RES ovarian; 82.6% with T-47D breast; 74.1% with BT-549 breast. Besides, the growth in the test on MDA-MB-435 melanoma is 89.5%; in the test with SW-620 colon it was 30%; in the test on MCF7 breast, 52.8%; in the test on HCT-116 colon, 32%; in the test on HCC-2998 colon, 53.9%; in the test on KM12 colon it was 48.4%.
For `Cc1ccccc1NC(=O)CN(C)C`, the growth is 104% in the test with SR leukemia; 111% in the test with RPMI-8226 leukemia; 108% in the test on OVCAR-8 ovarian; 95.8% with OVCAR-5 ovarian; 118% with OVCAR-4 ovarian; 101% in the test on SK-OV-3 ovarian. The growth in the test on IGROV1 ovarian is 96%; with OVCAR-3 ovarian it was 113%; with HS 578T breast it was 113%; in the test with NCI/ADR-RES ovarian, 101%; in the test on T-47D breast, 95.6%; in the test with BT-549 breast, 106%. Also, the growth in the test on MDA-MB-435 melanoma is 108%; with SW-620 colon it was 108%; in the test on MCF7 breast, 97.4%; in the test on HCT-116 colon, 101%; in the test on HCC-2998 colon, 116%; with KM12 colon, 107%.
In the case of `COc1ccc(-c2cc(-c3cc(OC)ccc3O)[nH]c(=O)c2C#N)cc1`, the growth in the test with SR leukemia is 10.1%; in the test on RPMI-8226 leukemia, 56.4%; in the test on OVCAR-8 ovarian, 64.3%; in the test on OVCAR-5 ovarian it was 119%; with OVCAR-4 ovarian, 80.5%; with SK-OV-3 ovarian, 63.5%. In addition, the growth is 71.6% in the test on IGROV1 ovarian; 27.5% in the test on OVCAR-3 ovarian; 36.6% with HS 578T breast; 52.7% with NCI/ADR-RES ovarian; 45.6% in the test on T-47D breast; 22.1% with BT-549 breast. In addition, the growth in the test with MDA-MB-435 melanoma was -0.171% (active); in the test on SW-620 colon, 34.4%; with MCF7 breast, 46.4%; with HCT-116 colon, 33.6%; in the test on HCC-2998 colon, 72.9%; with KM12 colon, 41.8%.

The values above are taken from PubChem BioAssay (NCI).
